Data from PubChem BioAssay AID651957 (The Scripps Research Institute Molecular Screening Center, 2012).
Screen size: about 370,000 compounds; about 620 (0.17%) were called active. Only a selection was taken, and actives are over-represented in it overall. Unmarked numbers belong to inactive results.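 The calls were made as follows: active = inhibition above the mean inhibition of all tested compounds plus 3 SD, set per campaign (cut at about 52% in these data); inactive = the rest.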

Molecular target: Nuclear receptor coactivator 2 (Homo sapiens) (UniProt Q15596)
Sequence (Q15596 whole entry, looked up, the tested form may be a part): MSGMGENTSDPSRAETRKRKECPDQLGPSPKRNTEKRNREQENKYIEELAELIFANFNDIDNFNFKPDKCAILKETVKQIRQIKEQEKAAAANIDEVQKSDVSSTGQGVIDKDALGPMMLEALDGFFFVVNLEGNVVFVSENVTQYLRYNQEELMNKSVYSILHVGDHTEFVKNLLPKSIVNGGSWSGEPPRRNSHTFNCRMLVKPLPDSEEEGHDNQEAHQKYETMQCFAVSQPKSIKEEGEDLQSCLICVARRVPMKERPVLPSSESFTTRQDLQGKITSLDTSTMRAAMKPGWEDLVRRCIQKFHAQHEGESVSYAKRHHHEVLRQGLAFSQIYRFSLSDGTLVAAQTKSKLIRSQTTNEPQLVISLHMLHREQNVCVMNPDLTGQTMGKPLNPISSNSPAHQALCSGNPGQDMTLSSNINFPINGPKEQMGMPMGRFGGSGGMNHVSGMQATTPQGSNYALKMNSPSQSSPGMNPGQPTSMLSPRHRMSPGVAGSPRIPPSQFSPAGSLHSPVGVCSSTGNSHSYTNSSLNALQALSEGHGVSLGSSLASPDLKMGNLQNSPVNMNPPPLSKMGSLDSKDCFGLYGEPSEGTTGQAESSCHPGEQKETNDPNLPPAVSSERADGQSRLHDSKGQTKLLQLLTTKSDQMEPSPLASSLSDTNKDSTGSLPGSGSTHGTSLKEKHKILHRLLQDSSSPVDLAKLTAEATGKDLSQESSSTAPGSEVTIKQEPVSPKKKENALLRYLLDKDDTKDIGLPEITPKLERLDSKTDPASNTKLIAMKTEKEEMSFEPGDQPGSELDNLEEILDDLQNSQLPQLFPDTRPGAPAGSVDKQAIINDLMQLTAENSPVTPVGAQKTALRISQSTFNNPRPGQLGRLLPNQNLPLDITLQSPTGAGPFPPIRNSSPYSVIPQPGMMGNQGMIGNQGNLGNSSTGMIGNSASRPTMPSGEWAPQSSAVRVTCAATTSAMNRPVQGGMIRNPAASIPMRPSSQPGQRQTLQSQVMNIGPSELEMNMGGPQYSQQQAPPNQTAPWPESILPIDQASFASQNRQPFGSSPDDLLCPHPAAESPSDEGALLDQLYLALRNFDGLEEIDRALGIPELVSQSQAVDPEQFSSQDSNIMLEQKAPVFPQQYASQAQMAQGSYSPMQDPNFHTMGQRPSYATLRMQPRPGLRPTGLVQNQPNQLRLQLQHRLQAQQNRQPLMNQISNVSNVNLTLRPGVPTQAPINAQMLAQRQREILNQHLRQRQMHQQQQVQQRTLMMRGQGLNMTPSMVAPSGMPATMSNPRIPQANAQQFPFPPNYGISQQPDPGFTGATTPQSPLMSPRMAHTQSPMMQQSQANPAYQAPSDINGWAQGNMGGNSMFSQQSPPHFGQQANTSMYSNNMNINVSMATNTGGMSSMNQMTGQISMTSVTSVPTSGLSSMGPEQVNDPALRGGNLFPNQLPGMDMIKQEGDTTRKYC
Test: decrease of SRC2 fusion reporter luminescence – cell-based, SRC2 inhibitor project, primary screen (AID 651957);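 also: 0% = DMSO treated cells and 100% = cells given Gossypol at 36 µM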
Conditions: HEK293 GAL4-SRC2 luciferase reporter, at 9 µM, stronger effect = higher value

Row | Compound | inhibition
1 | Cc1[nH]n(C(N)=S)c(=O)c1N=Nc1ccc(Cl)cc1Cl | -13.3%
2 | CCOC(=O)[C@]12CCCCC/C=C\1N(Cc1ccc(OC)cc1)C(=O)[C@H]2CC(=O)NCc1ccc(C)o1 | -22.3%
3 | O=C(COC(=O)CN1C(=O)C2CCCCC2C1=O)Nc1ccc(F)c(F)c1F (centres undefined) | -13.3%
4 | Cc1ccccc1CN1CCCCC(NC(=O)c2cccc(C#N)c2)C1=O (centres undefined) | -18.3%
5 | Cc1nc(=O)c(-c2ccccc2)c(C)n1-c1ccc(Br)cc1 | -29.2%
6 | Cc1cccc(C(=O)Nc2c(-c3ccc(F)cc3)nc3ncccn23)c1 | 16.3%
7 | COc1ccc(/C=C/C(=O)NC(=S)N2CCCC(C(N)=O)C2)cc1 (centres undefined) | -8.4%
8 | CC(C)(C)C(c1nc2ccccc2[nH]1)n1c(Cc2csc3ccccc23)nc2ccccc21 (centres undefined) | -15%
9 | O=C(COC(=O)c1cnccn1)Nc1cccc2ccccc12 | -4.93%
10 | CC1CCC(N2CC(=O)N(Cc3ccc4c(c3)OCO4)C(c3ccc(F)cc3)C2=O)CC1 (centres undefined) | 3.66%
11 | O=C1N=C2SCCN2/C1=C\c1c(Cl)cccc1Cl | 4.12%
12 | Cc1ccc(NC(=O)c2cc(C)nn2-c2ccccc2)c(C)c1 | 4.89%
13 | c1csc(-c2nnc(SCc3nc4ccccc4[nH]3)o2)c1 | 4.24%
14 | O=S1(=O)c2c(NCc3ccco3)cccc2Oc2ccccc2CN1Cc1cn(Cc2cccc(C(F)(F)F)c2)nn1 | 4.32%
15 | COc1ccc(S(=O)(=O)Nc2ccc(F)cc2)c(C)c1C | -27.1%
16 | CCOC(=O)[C@]12CCCCC/C=C\1N(Cc1ccc(OC)cc1)C(=O)[C@H]2CC(=O)N1CCOCC1 | 8.19%
17 | CN(C)S(=O)(=O)c1ccc(NC(=O)COC(=O)Cn2[nH]c(=O)c3ccccc3c2=O)cc1 | 10.7%
18 | COc1ccc(OC)c(CNC(=O)c2cc(=O)[nH]c3ccc(S(=O)(=O)N4CCCC4)cc23)c1 | -15.1%
19 | CCCC(CCC(=O)OC)(C(=O)OCC)c1csc(N)n1 (centres undefined) | 11%
20 | Cc1cccc(NC(=O)c2nc(S(=O)(=O)Cc3ccccc3)ncc2Cl)c1 | 64.1% (active)
21 | CC(C)N1CCCCC(NC(=O)c2ccc3ccccc3c2)C1=O (centres undefined) | -10%

Row | Compound | inhibition
22 | COCc1[nH]nc2c1C(c1ccccc1)N(c1ccccc1)C2=O (centres undefined) | 13.8%
23 | COc1cccc(N(C)C(=O)[C@@H](C)[C@@H](O)c2ccc3ccccc3c2)c1 | -32.8%
24 | Clc1ccc(Cl)c(Oc2ccc(Oc3nc(Cl)ccc3Cl)cc2)n1 | -10%
25 | Cc1ccc(-c2cn3cc(C)ccc3n2)cc1 | 72.6% (active)
26 | C=CCn1c(SCC(N)=O)nnc1-c1ccccc1OC | -9.59%
27 | N#CCC[C@H]1CC[C@]2(CCCN(Cc3ccc(Cl)cc3)C2)O1 | 7.54%
28 | COC(=O)[C@@H]1C[C@@]2(O)[C@@H](O)[C@@H](O)[C@@H](O)C[C@H]2N1Cc1ccc(C)s1 | -14.3%
29 | Cc1nnnn1/C(=C\c1ccccc1)C(=O)OCC(=O)N1CC2(C)CC1CC(C)(C)C2 (centres undefined) | 32.3%
30 | C=CCN1[C@@H](Cc2ccccc2)COc2cccc(N3CCSCC3)c2S1(=O)=O | 10.1%
31 | CCOC(=O)C1=C(C)NC2=C(C(=O)CC(C)(C)C2)C1c1ccc2c(c1)OCO2 (centres undefined) | 11.6%
32 | CN(CCC(=O)Nc1cc(S(=O)(=O)N(C)C)ccc1Cl)CC(=O)Nc1ccc(F)cc1 | -17.9%
33 | Cc1ccc(S(=O)(=O)N(C)CC(=O)N2CCc3ccccc32)cc1 | -6.78%
34 | CC1(C)CC2CC(C)(CN2c2ncnc3ccc(Br)cc23)C1 (centres undefined) | 17.4%
35 | COc1ccc(-n2c(SCC(=O)Nc3ccc(C)c(Cl)c3)nc3ccccc3c2=O)cc1 | -1.63%
36 | C[C@@H]1COc2cccc(N3CCCC3)c2S(=O)(=O)N1C | -9.18%
37 | CCCCCCCCN1C(=O)[C@@H](CC(=O)NCCCC)C[C@@]2(C(=O)OC)C1=C[C@H](C(C)(C)C)O[C@@H]2C | -9.63%
38 | C/C=C/c1ccc(OCC(O)CN2CCCCCCC2)c(OC)c1 (centres undefined) | 11.7%
39 | O=C(COC(=O)c1cnccn1)Nc1ccc(Cl)cc1C(F)(F)F | -47.6%
40 | O=C(C1CCN(S(=O)(=O)c2ccccc2)CC1)N1CCN(C2CCCCC2)CC1 | 14.3%
41 | O=C(CSc1nnc(-c2ccccc2)n1Cc1ccco1)Nc1ccccc1-c1ccccc1 | -16.5%
42 | CCOC(=O)C1CCCN(C(=O)c2cccc3ccccc23)CC1 (centres undefined) | 7.84%

Row | Compound | inhibition
43 | Cc1ccc(C(=O)N(Cc2ccccn2)CC2CCCO2)cc1 (centres undefined) | -16.2%
44 | O=C(OC12CCCN(C1)/C(=C/c1ccccc1)C2)c1ccco1 (centres undefined) | 9.76%
45 | C[C@H]1CCC/C=C/C(=O)c2c(O)cc(O)cc2CC(=O)O1 | 64.6% (active)
46 | O=C(CSc1nc2ccccc2n1Cc1ccccc1)NNC(=S)Nc1ccccc1 | 4.68%
47 | O=C(Nc1ccc(N2CCCCC2)cc1)c1cc(S(=O)(=O)N2CCOCC2)ccc1F | 10.1%
48 | O=C1NC(c2ccccc2)CCC1(Cl)Cl (centres undefined) | -13.7%
49 | Cc1cc(N2CCN(C(=O)OC(C)(C)C)C[C@H]2C)ccc1N1CCN(Cc2ccccc2)[C@H](C)C1 | -2.83%
50 | O=C(NCc1ccc2c(c1)OCO2)c1cc2c(s1)CS(=O)(=O)C2 | 13.1%
51 | Cc1nnc(NC(=O)CSc2nccn2-c2cccc(C)c2C)s1 | -5.88%
52 | Cc1ccc(C2=CCN(C)C(=O)N2c2ccc(Cl)cc2)cc1 | 30.5%
53 | CCOC(=O)[C@@]12CN(C(=O)OC(C)(C)C)CC=C1N(Cc1ccc(OC)cc1)C(=O)[C@H]2CC(=O)NCc1ccc(OC)c(OC)c1 | -4.35%
54 | Cc1sc2nc(SCC(=O)c3ccc(O)c(O)c3)n(Cc3ccco3)c(=O)c2c1C | 8.73%
55 | CCC(C)(C)c1ccc(Oc2ccc(NC(=O)COC(=O)C3=COCCO3)cc2)cc1 | 56.6% (active)
56 | COCCC(=O)Nc1ccc2c(c1)CN(C(=O)CCOC)CC2 | 9.25%
57 | COC(=O)[C@]12C[C@H](CC(=O)N3CCN(C(=O)C4CC4)CC3)C(=O)N(CCC3=CCCCC3)C1=C[C@H](C(C)C)O[C@@H]2C1CC1 | -0.28%
58 | Cc1ccsc1C(=O)OCC(=O)c1cc(C)n(CC2CCCO2)c1C (centres undefined) | 73.2% (active)
59 | Cc1ccc2nc(-c3ccccc3)c(CC3CCCCC3)n2c1 | -25.6%
60 | CC(C)(C)c1ccc(CSc2nnc(-c3cccs3)o2)cc1 | -21.4%
61 | O=C(OC12CC3CC(CC(C3)C1)C2)c1ccc(NCc2cc(O)ccc2O)cc1 | 84.2% (active)
62 | COc1ccc(N2CCN(CCNS(=O)(=O)c3ccc([N+](=O)[O-])cc3)CC2)cc1 | 9.36%
63 | CC(=O)Nc1ccc(S(=O)(=O)Nc2ccc(N3CCCCC3)cc2)cc1 | 63.2% (active)

Row | Compound | inhibition
64 | CCCc1nc(SCC(=O)N2CCCC2)c2c(=O)n(C)c(=O)n(C)c2n1 | 2.56%
65 | O=C(NC1Cc2ccccc2C1)c1cc(COc2cccc(C(F)(F)F)c2)on1 | 11.1%
66 | CCCC[C@H]1C2CC(OC(=O)NCc3ccccc3)C(C2)[C@H]2CCCCN21 (some centres undefined) | -8.24%
67 | CCOC(=O)c1sc(N)c(C#N)c1COC(=O)C1=COCCO1 | 7.27%
68 | Clc1ccc(C(Cn2ccnc2)OCc2ccsc2Cl)c(Cl)c1 (centres undefined) | 7.22%
69 | Cc1cccc(CS(=O)(=O)c2ncc(Cl)c(C(=O)Nc3ccc(F)cc3)n2)c1 | 62.1% (active)
70 | COc1ccc(C(C#N)=C2C=CC(=NO)c3ccccc32)cc1 | 23.7%
71 | O=C(NCc1ccccc1)[C@H]1CCCN1C(=O)[C@H]1CCCN1C(=O)N1CCOCC1 | 3.99%
72 | COc1ccccc1CNC(=O)C1CCN(S(=O)(=O)c2ccc3c(c2)OCCO3)CC1 | -1.43%
73 | C=CC1C(OC2OC(CO)C(O)C(O)C2O)OC=C(C(=O)OC)C1CC1CC(=O)CC(CC(=O)CCc2ccc(O)cc2)O1 (centres undefined) | -3.45%
74 | C=CCOc1ccc(C(=O)Nc2ccccc2C(=O)N2CCCC2)cc1 | -24.2%
75 | O=C(c1ccco1)N(Cc1nc2ccccc2c(=O)[nH]1)C1CCCC1 | 2.27%
76 | COc1cc(F)ccc1-c1cc(C(=O)NCC2CCCCC2)[nH]n1 | -20%
77 | CC(C)CNc1cccc2c1S(=O)(=O)N(Cc1cn(Cc3ccccc3C(F)(F)F)nn1)Cc1ccccc1O2 | 2.85%
78 | COc1ccc(C(=O)Nc2ccccc2C(=O)N/N=C/c2ccc(O)c(OC)c2)cc1 | 55% (active)
79 | CC1(C)CC(N2CCN(C(c3ccccc3)c3ccccc3)CC2)=CC(=[N+]2CCCCC2)C1 | 24.5%
80 | COc1ccc(NC(=O)CN2C(=O)CSC2=O)cc1 | -15.1%
81 | C[C@@H]1ON(C)[C@H]2C[C@H]3c4[nH]c5cccc(-c6ccc7c(c6)OCO7)c5c4CCN3C[C@@H]12 | -21%
82 | C#CCNC(=O)C[C@H]1C[C@@]2(C(=O)OC)C(=C[C@H](C(C)C)O[C@@H]2C2CC2)N(Cc2ccco2)C1=O | 14.7%
83 | O=C(NCCC1=CCCCC1)C1CCN(S(=O)(=O)c2ccc(Cl)s2)CC1 | -18.3%
84 | OCCCNc1nccc(-c2cc(Nc3cccc(Cl)c3)ncn2)n1 | 56.3% (active)
